# Rows were chosen to be rich in hits. Some 0.92% of all compounds tested hit in one or more screens of this group.
# BLM inh: blocks DNA unwinding by human BLM helicase; recombinant BLM DNA unwinding, fluorescence dequenching; Potency, µM (titrated, usually from 56.1 µM), inactives show at the highest dose activity change, negative = inhibition, actives largely listed as inhibitors; actives 0.2% (n = 350,000); AID 2528;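 note: plate controls were vehicle for no effect and no enzyme for full effect; nearly all actives have a fitted effect of over 35% in size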
# L3MBTL1 block: inhibitors of human L3MBTL1; Q9Y468; AlphaScreen L3MBTL1–H3K9me1 peptide binding; Potency, µM (series often up to 57.1 µM), inactives show at the top dose activity, negative = inhibition, actives largely listed as inhibitors; actives 0.66% (n = 230,000); AID 485360; note: nearly all actives have a fitted effect of over 60% in size
# Target sequence (Q9Y468 whole entry, looked up): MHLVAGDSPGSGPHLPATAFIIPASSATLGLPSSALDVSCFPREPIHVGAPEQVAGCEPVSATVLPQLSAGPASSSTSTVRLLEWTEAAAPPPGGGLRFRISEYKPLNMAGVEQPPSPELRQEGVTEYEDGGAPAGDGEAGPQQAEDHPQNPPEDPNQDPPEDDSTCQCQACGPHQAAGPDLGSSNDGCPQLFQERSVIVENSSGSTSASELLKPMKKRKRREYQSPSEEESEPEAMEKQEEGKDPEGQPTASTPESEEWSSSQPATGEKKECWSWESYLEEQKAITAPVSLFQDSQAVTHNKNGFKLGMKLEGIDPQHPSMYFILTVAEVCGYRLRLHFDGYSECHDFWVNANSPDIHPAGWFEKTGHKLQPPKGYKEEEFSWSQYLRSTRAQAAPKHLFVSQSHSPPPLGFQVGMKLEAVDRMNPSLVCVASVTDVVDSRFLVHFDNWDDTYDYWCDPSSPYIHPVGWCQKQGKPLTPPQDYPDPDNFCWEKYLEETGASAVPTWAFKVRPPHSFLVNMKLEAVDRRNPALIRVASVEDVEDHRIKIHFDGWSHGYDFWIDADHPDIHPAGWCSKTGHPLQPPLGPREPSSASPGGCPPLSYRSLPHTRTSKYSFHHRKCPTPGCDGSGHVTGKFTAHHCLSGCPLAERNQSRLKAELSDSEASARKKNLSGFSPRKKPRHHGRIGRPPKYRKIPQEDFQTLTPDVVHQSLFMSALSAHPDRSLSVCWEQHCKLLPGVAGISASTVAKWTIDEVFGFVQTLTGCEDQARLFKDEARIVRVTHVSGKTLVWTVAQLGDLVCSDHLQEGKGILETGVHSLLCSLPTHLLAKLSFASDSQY
#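 Read-out is AlphaScreen signal from streptavidin donor and nickel chelate acceptor beads (10 ug/mL final each) bridging L3MBTL1 (50 nM) and biotinylated K9-monomethylated H3(1-15) peptide (75 nM), after 30 min compound exposure at room temperature.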
# RECQ1 inh-1: inhibitors of human RECQ1 DNA helicase; P46063; RECQ1 DNA unwinding, red fluorescence kinetic read; Potency, µM (titrated, usually from 57.3 µM), for inactives: at the highest dose activity, negative = inhibition, most hits filed as inhibitors; actives 0.54% (n = 240,000);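 note: plate controls were vehicle for no effect and no enzyme for full effect; nearly all actives have a fitted effect of over 30% in size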
#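 RECQ1T1 50 nM; forked duplex (20 bp + 30-nt ss tails) 200 nM, ATP 2 mM final; pH 8.0, 2 mM MgCl2, 2.5 ug/ml poly(dI-dC); 15 min compound preincubation; discontinuous kinetic read over 2 h at RT.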
# WRN inhibitor: WRN helicase (human) inhibition; Q14191; WRN helicase unwinding, fluorescent forked duplex, kinetic; Potency, µM (series often up to 114 µM), for inactives: at the top dose activity change, negative = inhibition, usual class: inhibitors; actives 0.46% (n = 360,000); note: nearly all actives have a fitted effect of over 55% in size
#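 WRN at 20 nM final was preincubated with compound for 15 min at room temperature; reaction started with 100 nM forked duplex oligonucleotide carrying fluorophore and quencher plus 2 mM ATP (final). Unwinding followed kinetically by red fluorescence (ex 525/em 598 nm).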
# APE1 inh: inhibitors of human APE1 endonuclease; P27695; recombinant APE1, TAMRA/BHQ-2 abasic DNA cleavage fluorescence; Potency, µM (highest dose often 65.8 µM), for the others: at the highest dose activity change, negative = inhibition, most hits filed as inhibitors; actives 0.35% (n = 350,000); AID 2517;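 note: plate controls were vehicle for no effect and reference inhibitor for full effect; nearly all actives have a fitted effect of over 55% in size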
#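 Substrate: short duplex with […] THF abasic site, 5'-TAMRA and 3'-BHQ-2, 50 nM final. APE1 at 0.75 nM, preincubated 15 min RT with compound. Fluorescence increase from first to third read measured activity.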
# RECQ1 conf: confirmation of human RECQ1 helicase inhibitors | actives 28% (n = 610) | Potency, µM (highest dose often 229 µM), inactives show at the highest dose activity change, negative = inhibition, hits mostly inhibitors | AID 2708 | RECQ1 helicase DNA unwinding, fluorescence | shares compounds with RECQ1 inh-1; note: nearly all actives have a fitted effect of over 45% in size
# RECQ1 ADP FP: ADP displacement flagged in RECQ1 inhibitor counter-screen. shares compounds with RECQ1 inh-1. ADP fluorescence polarization displacement counterscreen. Potency, µM (highest dose often 228 µM), inactives show at the highest dose activity change, negative = inhibition, hits mostly inhibitors. actives 27% (n = 530); note: nearly all actives have a fitted effect of over 45% in size
# RECQ1 inh-2: RECQ1 helicase inhibition confirmed, round 2 | actives 15% (n = 1,100) | recombinant RECQ1 DNA unwinding, red fluorescence | shares compounds with RECQ1 inh-1 | Potency, µM (titrated, usually from 119 µM), for inactives: at the highest dose activity, negative = inhibition, hits mostly inhibitors | AID 504841; note: nearly all actives have a fitted effect of over 50% in size
# * marks the source's active call; other numbers are inactive results; i = inactive; u = inconclusive; x = no result shown; [ ] = dose if it differs, or a comment. Calls come from the whole dose curve; as a rule, active = well fitted curve in the direction sought with a large enough effect; inconclusive = small, poorly fitted or top-dose-only effect, or another doubt; inactive = no such curve, though single readings can be large; an effect the other way counts as inactive or inconclusive. Unless noted, % is set by controls: 0 for no effect and ±100 for the full control effect; potency is the fitted concentration of half-maximal effect.
SMILES,BLM inh,L3MBTL1 block,RECQ1 inh-1,WRN inhibitor,APE1 inh,RECQ1 conf,RECQ1 inh-2,others
NC(=O)c1sc2nc(-c3ccco3)ccc2c1N,-7%,-2%,11µM*,u,u,x,-17%,
O=C1c2ccc3c4c(ccc(c24)C(=O)N1CCCCO)C(=O)N(CCCCO)C3=O,-1%,x,7.1µM*,-8%[11.6 µM],u,x,50µM*,
CCN(CC)c1ccc(/C=N/NC(=S)NCc2ccccc2)cc1,-8%,-12%,7.1µM*,3%,-1%,-7%[114 µM],x,RECQ1 ADP FP=7%[91.9 µM]
CS/C(=N\S(=O)(=O)c1cccs1)NC(=O)CSc1nc2ccccc2s1,-22%,-15%,u,u,6%,x,u,
CC(=O)Nc1ccc(S(=O)(=O)NCc2ccc3c(c2)cc(C)n3C)cc1,-24%,x,32µM*,u,-8%,x,50µM*,
CC(C)CNc1nc(C#N)nc(Nc2ccccc2)n1,-11%,x,-8%,x,1%,x,x,
Clc1nssc1=Nc1nncs1,x,-3%,x,-9%,0%,x,x,
COc1ccccc1C(=O)Nc1ccc(-c2nnc(SCC(=O)O)n2C)cc1,-4%,x,i,-19%,-5%,17%,x,RECQ1 ADP FP=-11%
O=C(O)c1ccc2c(c1)C(=O)N(c1cccc(C(=O)/C=C/c3ccccc3)c1)C2=O,-11%,11%,6.3µM*,u,23%,u,u,RECQ1 ADP FP=3%[91.9 µM]
CSc1ccccc1NC(=O)COC(=O)c1ccccc1Cc1ccccc1,-8%,57%,25µM*,-18%,-4%,x,-3%,
Cc1ccc(-c2nn(CCC(=O)O)cc2CCC(=O)O)cc1,0%,x,i,-5%,3%,14%,x,RECQ1 ADP FP=u
O=C(COC(=O)c1ccc(S(=O)(=O)N2CCc3ccccc3C2)cc1)NC1CCS(=O)(=O)C1 (stereo unspecified),-3%,-13%,u,-20%,0%,x,u,
CCn1c(NN)nc2sc3c(c2c1=O)CCC3,-16%,x,u,-14%,0%,x,-11%,
O=C(O)c1ccc2c(c1)C1C=CCC1C(c1ccncc1)N2 (stereo unspecified),-3%,x,i,5%,u,x,x,
Cc1ccc(NCc2nnc3n2CCCCC3)cc1Cl,3%,x,x,x,x,x,x,
O=[N+]([O-])c1ccc(C=Nc2ccc(Cl)c([N+](=O)[O-])c2)s1,-1%,u,u,x,u,x,x,
COc1ccc(NC(=O)/C(Cl)=C(/Cl)S(=O)Cc2ccc(Cl)cc2)cn1 (stereo unspecified),-17%,-14%,35µM*,22µM*,9%,x,-33%,
O=C(O)CC(CP(=O)(c1ccccc1)c1ccccc1)C(=O)O (stereo unspecified),-4%,9%,-8%,-6%,-7%,x,x,
Cc1ccc2c(c1)c(=O)c1ccccc1n2CCCC(=O)Nc1ccc(C)c(F)c1,-3%,x,x,x,x,x,x,
N#Cc1c(-c2ccco2)cc(-c2ccccc2)[nH]c1=O,u,x,22µM*,-26%[11.6 µM],32µM*,u,x,RECQ1 ADP FP=u
Cc1ccc(CNc2ccc(N3CCN(C)CC3)cc2)cc1,x,x,x,x,19%,x,x,
CC[C@H](C)[C@H](NC(=O)[C@@H](NC(=O)[C@@H](NC(=O)[C@H](CCC(=O)O)NC(=O)[C@H](CCC(=O)O)NC(=O)[C@H](CCC(=O)O)NC(=O)[C@H](C)NC(=O)[C@@H](N)CC(C)C)C(C)C)C(C)C)C(=O)N[C@@H](CCCNC(=N)N)C(=O)N[C@@H](CO)C(=O)N[C@@H](C)C(=O)N[C@@H](CC(N)=O)C(=O)N[C@@H](Cc1ccccc1)C(=O)N[C@H](C(=O)N[C@@H](CC(=O)O)C(=O)N[C@@H](CC(N)=O)C(=O)O)[C@@H](C)O,0%,x,-2%,x,-2%,x,x,
CCN(CC)S(=O)(=O)c1ccc(NC(=O)CCc2c(C)nc3cc(-c4ccc(Cl)cc4)nn3c2C)cc1,-10%,x,x,x,x,x,x,
O=C(c1ccccc1)c1ccc(OCCOCCN2CCN(Cc3ccccc3)CC2)cc1,-9%,-8%,u,u,19%,x,2%,
CCOc1ccc(CNC(=O)c2ccc3c(c2)sc2nc(-c4ccc(OC)cc4)cn23)cc1,-7%,x,x,x,x,x,x,
SMILES,BLM inh,L3MBTL1 block,RECQ1 inh-1,WRN inhibitor,APE1 inh,RECQ1 conf,RECQ1 inh-2,others
C#C[C@]1(OC(C)=O)CC[C@H]2[C@@H]3CCC4=C/C(=N/O)CC[C@@H]4[C@H]3CC[C@@]21CC,-13%,x,x,x,x,x,x,
CCc1ccc2[nH]c(=O)c(CN(Cc3ccccc3OC)Cc3nnnn3Cc3ccco3)cc2c1,-8%,-16%,u,-9%,u,x,-19%,
CC(=O)Nc1ccc2cc3ccc(NC(C)=O)cc3nc2c1,3%,14%,-11%,8%,5%,x,x,
Cc1ccc(NCN2C(=O)C3C4C=CC(C4)C3C2=O)cc1 (stereo unspecified),2%,4%,i,1%,3%,x,x,
Cc1ccc(/C(C#N)=C\c2ccc(N3CCOCC3)o2)cc1,-7%,-9%,32µM*,-15%,-2%,x,u,
CSCC[C@H](NC(=O)[C@@H](NC(=O)[C@H](CCC(=O)O)NC(=O)[C@H](CCSC)NC(=O)[C@H](CC(N)=O)NC(=O)[C@H](CCC(=O)O)NC(=O)[C@H](CC(N)=O)NC(=O)[C@H](CO)NC(=O)[C@H](C)N)[C@@H](C)O)C(=O)O,-6%,x,-19%,x,-2%,x,x,
Cc1ccc(-n2nnc(-c3nccs3)n2)cc1,3%,22%,0.89µM*,8%,u,12%[114 µM],0%,RECQ1 ADP FP=32%[91.9 µM]

# High-throughput results as filed in PubChem.
